# Laboratory results: PubChem BioAssay (Tox21)
# Values joined by “and” are separate entries in the source; they are usually repeats but may differ in a detail not shown here. Equal entries are not always repeated. A number with no mark means an inactive call. Results filed as inconclusive are left out. Entries that show only a call come without a potency. Active and inactive are the calls of the source. Unless noted, the call rests on the fitted dose curve; in most records, active means well fitted curve in the direction sought with a large enough effect in the repeat runs; inconclusive means weak or mixed curves; inactive means no such curve, though single readings can be large; an effect the other way counts as inactive or inconclusive.
# Key:
# [1] = target: Progesterone receptor (Homo sapiens) (UniProt P06401); test: qHTS assay to identify small molecule agonists of the progesterone receptor (PR) signaling pathway (AID 1346784; calls by dose curve; further: nearly all actives have a fitted effect of over 30% in size)
# Progesterone receptor (Homo sapiens), sequence (P06401 whole entry, looked up): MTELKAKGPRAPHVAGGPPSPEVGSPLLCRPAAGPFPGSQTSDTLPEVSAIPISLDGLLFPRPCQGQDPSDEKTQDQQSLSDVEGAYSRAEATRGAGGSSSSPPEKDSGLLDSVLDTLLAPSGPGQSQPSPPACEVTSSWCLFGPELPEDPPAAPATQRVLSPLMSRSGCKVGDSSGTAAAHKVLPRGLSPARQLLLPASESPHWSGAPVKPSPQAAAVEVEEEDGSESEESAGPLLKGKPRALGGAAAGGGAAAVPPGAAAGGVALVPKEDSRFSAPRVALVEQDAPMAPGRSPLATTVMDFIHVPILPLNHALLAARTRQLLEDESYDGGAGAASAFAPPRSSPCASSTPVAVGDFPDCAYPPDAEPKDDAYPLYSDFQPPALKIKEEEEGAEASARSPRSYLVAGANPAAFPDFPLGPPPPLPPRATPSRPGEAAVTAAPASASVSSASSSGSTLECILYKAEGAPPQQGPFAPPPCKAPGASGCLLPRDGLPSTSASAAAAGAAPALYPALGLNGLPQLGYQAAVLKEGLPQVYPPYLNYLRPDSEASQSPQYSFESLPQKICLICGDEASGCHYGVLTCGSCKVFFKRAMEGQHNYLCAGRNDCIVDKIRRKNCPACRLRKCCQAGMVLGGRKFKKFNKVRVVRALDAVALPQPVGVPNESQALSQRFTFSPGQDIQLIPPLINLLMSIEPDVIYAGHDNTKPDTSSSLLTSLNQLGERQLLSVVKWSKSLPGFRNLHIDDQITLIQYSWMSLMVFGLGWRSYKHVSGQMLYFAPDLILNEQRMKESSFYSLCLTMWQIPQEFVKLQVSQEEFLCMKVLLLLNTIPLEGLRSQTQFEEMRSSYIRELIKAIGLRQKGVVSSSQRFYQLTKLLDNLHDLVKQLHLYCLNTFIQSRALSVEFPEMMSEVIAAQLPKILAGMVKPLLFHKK
# How it was run: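 Reporter assay, GripTite PR-UAS-bla HEK 293T cells: 16 hr exposure to DMSO-dissolved compounds at 37C, 5% CO2, in steroid-depleted (2% charcoal-stripped FBS) medium; beta-lactamase measured by FRET fluorescence.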
# [2] = qHTS assay to identify small molecule antagonists of the progesterone receptor (PR) signaling pathway - cell viability counter screen (AID 1346798); further: nearly all actives have a fitted effect of over 50% in size; further: potency means the concentration at half of the fitted maximal effect
# How it was run: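 In the same plates used for the beta-lactamase readout, cell viability of compound- and R5020-treated PR-UAS-bla HEK293T cells (16 hr, 37C) was assessed by CellTiter-Glo luminescence.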
# [3] = qHTS assay to identify small molecule antagonists of the TGF-beta/Smad signaling pathway - cell viability counter screen (AID 1346824); further: nearly all actives have a fitted effect of over 50% in size
# How it was run: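 Cytotoxicity counter-screen run in the same wells as the beta-lactamase Smad reporter read: CellTiter-Glo luminescence after 30 min at room temperature. HEK 293T SBE-bla cells had 5 hr compound exposure at 37 C with TGF-beta1 (0.25 ng/mL stock).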
# [4] = qHTS assay to identify small molecule agonists of the TGF-beta/Smad signaling pathway - cell viability counter screen (AID 1346829); further: top concentration of the series differs between compounds; nearly all actives have a fitted effect of over 45% in size
# How it was run: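 In parallel with the Smad reporter read, viability of HEK 293T cells stably carrying SBE-bla is quantified by ATP luminescence following 5 hr compound treatment.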
# [5] = qHTS assay to identify small molecule agonists of the TGF-beta/Smad signaling pathway (AID 1346859; active means well fitted activation curve with a large enough effect in the signal ratio in the repeat runs, not every such curve was filed as active; the % refers to the signal ratio; further: series mostly up to about 77 µM)
# How it was run: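 Screening used HEK 293T SBE-bla cells at 4,000/well. Test agents: 5 hr, 37 C. Detection: FRET substrate, 2 hr RT, then excitation 405 nm with emissions at 460 and 530 nm.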
# [6] = target: Thyrotropin-releasing hormone receptor (Homo sapiens) (UniProt P34981); test: qHTS assay to identify small molecule antagonists of the thyrotropin-releasing hormone receptor (TRHR) signaling pathway (AID 1346877; active means well fitted inhibition curve with a large enough effect in the repeat runs, not every such curve was filed as active; further: series mostly up to about 51 µM)
# Thyrotropin-releasing hormone receptor (Homo sapiens), sequence (P34981 whole entry, looked up): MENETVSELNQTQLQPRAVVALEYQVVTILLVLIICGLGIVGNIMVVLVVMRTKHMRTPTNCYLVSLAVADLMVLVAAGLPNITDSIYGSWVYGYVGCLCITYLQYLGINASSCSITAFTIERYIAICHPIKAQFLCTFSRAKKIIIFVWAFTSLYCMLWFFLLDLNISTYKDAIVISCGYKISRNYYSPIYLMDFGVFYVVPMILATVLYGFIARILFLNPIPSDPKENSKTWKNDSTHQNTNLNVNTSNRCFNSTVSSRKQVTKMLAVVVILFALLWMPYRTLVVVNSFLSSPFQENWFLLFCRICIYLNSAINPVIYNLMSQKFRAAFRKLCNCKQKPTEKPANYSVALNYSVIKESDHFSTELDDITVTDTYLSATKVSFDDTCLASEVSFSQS
# How it was run: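 Antagonism is measured as suppression of the calcium response to 1 nM TRH in TRHR-HEK293 cells that have been dye-loaded for 2 h at 37 °C after overnight plating. Each compound is tested at 15 concentrations in triplicate.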
# [7] = target: Thyrotropin-releasing hormone receptor (Homo sapiens) (UniProt P34981); test: qHTS assay to identify small molecule agonists of the thyrotropin-releasing hormone receptor (TRHR) signaling pathway (AID 1346891; calls by dose curve; further: series mostly up to about 58 µM)
# How it was run: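 Readout was intracellular calcium fluorescence in TRHR-Hek293 cells. Cells were incubated 18 h, dye-loaded 2 h at 37 °C, and treated with compound in agonist mode.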
# [8] = Human pregnane X receptor (PXR) small molecule agonists, qHTS cell viability counter screen (AID 1346977); further: nearly all actives have a fitted effect of over 50% in size; further: potency means the concentration at half of the fitted maximal effect
# How it was run: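 In each well, the PXR reporter HepG2 line was checked for viability: CellTiter-Fluor reagent added 23hr post-dosing, fluorescence read after 1hr incubation at 37C.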
# [9] = Caspase-3/7 induction in HepG2 cells by small molecules, qHTS assay (AID 1346978); further: nearly all actives have a fitted effect of over 15% in size; further: potency means the concentration at half of the fitted maximal effect
# How it was run: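 Caspase-3/7 induction was measured by Caspase-Glo 3/7 luminescence (30 min, room temperature) after a 17 hr compound exposure of wild-type HepG2 cells seeded at 2,000 per well and pre-incubated 5 hr.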
# [10] = Caspase-3/7 induction in CHO-K1 cells by small molecules, qHTS cell viability counter screen (AID 1346979); further: nearly all actives have a fitted effect of over 35% in size; further: potency means the concentration at half of the fitted maximal effect
# How it was run: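 Following a 5hr settling period, CHO-K1 cells at 1,500 per well received DMSO-dissolved compounds. Cell viability was quantified 16hr later by CellTiter-Fluor fluorescence, measured after 1hr with reagent at 37C.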
# [11] = Caspase-3/7 induction in CHO-K1 cells by small molecules, qHTS assay (AID 1346980); further: nearly all actives have a fitted effect of over 15% in size
# How it was run: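 Luminescent Caspase-Glo 3/7 read (30min, room temperature) quantified apoptosis induction. Cells were wild-type CHO-K1, treated with compound for 17hr at 37 C and 5% CO2.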
# [12] = Caspase-3/7 induction in HepG2 cells by small molecules, qHTS cell viability counter screen (AID 1346981); further: nearly all actives have a fitted effect of over 30% in size; further: potency means the concentration at half of the fitted maximal effect
# How it was run: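 Cell viability is measured as a cytotoxicity counter screen alongside the Caspase-Glo 3/7 readout in identical wells. Wild-type HepG2 cells are treated with test compounds for 16 hr at 37 C before CellTiter-Fluor addition and a 1-hr incubation.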
# [13] = target: Nuclear receptor subfamily 1 group I member 2 (Homo sapiens) (UniProt O75469); test: Human pregnane X receptor (PXR) small molecule agonists, qHTS assay (AID 1346982); further: nearly all actives have a fitted effect of over 35% in size; further: potency means the concentration at half of the fitted maximal effect
# Nuclear receptor subfamily 1 group I member 2 (Homo sapiens), sequence (O75469 whole entry, looked up): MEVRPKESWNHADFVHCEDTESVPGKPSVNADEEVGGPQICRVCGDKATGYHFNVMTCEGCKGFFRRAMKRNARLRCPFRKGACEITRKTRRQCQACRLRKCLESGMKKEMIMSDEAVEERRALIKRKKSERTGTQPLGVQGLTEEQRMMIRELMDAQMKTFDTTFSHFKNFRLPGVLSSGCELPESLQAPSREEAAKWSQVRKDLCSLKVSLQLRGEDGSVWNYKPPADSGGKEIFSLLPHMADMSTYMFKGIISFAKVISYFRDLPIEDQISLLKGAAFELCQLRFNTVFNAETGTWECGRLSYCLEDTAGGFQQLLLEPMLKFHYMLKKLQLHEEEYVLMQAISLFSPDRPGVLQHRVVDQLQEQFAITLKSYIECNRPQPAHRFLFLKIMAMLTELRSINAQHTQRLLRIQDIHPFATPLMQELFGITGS
# How it was run: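 Cells: HepG2 stably carrying PXR-Luc. Medium held 5% charcoal-stripped FBS. Compounds in DMSO added after 5 hr plating, incubated 24 hr, then luminescence quantified with ONE-Glo.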
# [14] = target: Nuclear receptor subfamily 1 group I member 2 (Rattus norvegicus) (UniProt Q9R1A7); test: Rat pregnane X receptor (rPXR) activation by small molecules, qHTS assay (AID 1346983); details: rPXR luciferase reporter cells, One-Glo luminescence, 24 h; max activation: stronger effect = higher value; further: nearly all actives have a fitted effect of over 20% in size
# Nuclear receptor subfamily 1 group I member 2 (Rattus norvegicus), sequence (Q9R1A7 whole entry, looked up): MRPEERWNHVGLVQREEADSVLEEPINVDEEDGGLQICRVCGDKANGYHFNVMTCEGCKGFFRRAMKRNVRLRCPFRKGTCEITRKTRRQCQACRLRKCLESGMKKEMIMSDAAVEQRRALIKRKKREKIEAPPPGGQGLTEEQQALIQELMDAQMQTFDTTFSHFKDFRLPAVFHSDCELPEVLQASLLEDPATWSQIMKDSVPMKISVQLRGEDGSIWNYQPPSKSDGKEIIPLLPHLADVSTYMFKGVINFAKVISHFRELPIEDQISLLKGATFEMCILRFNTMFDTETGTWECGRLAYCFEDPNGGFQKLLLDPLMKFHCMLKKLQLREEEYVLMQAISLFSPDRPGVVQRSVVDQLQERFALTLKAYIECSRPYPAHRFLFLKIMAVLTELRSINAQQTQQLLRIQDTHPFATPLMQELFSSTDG
# How it was run: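 Luminescent readout (One-Glo luciferase, 30 min room temperature) followed 24 hr compound treatment at 37 C of rPXR cells plated 2,000 per well and preincubated 5hr; qHTS format with compounds delivered in DMSO.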
# [15] = target: Nuclear receptor subfamily 1 group I member 2 (Homo sapiens) (UniProt O75469); test: CYP3A4 induction through human pregnane X receptor (PXR) by small molecules, qHTS assay (AID 1346984); further: nearly all actives have a fitted effect of over 40% in size; further: potency means the concentration at half of the fitted maximal effect
# How it was run: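 Quantitative HTS in DPX-2 cells, i.e. HepG2 transfected with PXR response element and CYP3A4-promoter luciferase. Compounds in DMSO incubated 24hr at 37C; then P450-Glo CYP3A4 substrate, 3uM final, 3hr; One-Glo luminescence.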
# [16] = target: Cytochrome P450 2D6 (Homo sapiens) (UniProt P10635); test: Cytochrome P450 Family 2 Subfamily D Member 6 (CYP2D6) small molecule antagonists: luciferase reporter qHTS assay (AID 1671196); further: nearly all actives have a fitted effect of over 50% in size; further: potency means the concentration at half of the fitted maximal effect
# Cytochrome P450 2D6 (Homo sapiens), sequence (P10635 whole entry, looked up): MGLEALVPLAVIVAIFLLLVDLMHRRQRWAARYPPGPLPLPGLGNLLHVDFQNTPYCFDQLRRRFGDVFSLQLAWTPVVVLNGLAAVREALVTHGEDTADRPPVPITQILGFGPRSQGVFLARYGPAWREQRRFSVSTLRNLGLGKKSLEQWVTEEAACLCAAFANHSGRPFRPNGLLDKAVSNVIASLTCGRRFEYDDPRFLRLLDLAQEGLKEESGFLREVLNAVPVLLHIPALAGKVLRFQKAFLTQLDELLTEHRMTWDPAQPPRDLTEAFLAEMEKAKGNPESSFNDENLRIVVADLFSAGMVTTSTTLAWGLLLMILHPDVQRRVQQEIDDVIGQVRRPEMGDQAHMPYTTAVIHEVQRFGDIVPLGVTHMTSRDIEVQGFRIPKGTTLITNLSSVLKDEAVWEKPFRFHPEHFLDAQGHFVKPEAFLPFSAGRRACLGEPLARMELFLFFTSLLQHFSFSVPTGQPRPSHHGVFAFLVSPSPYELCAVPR
# How it was run: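 Enzyme and proluciferin substrate were first combined with test chemical for 10 min at room temperature. Adding NADPH regeneration solution started a 1 h reaction, stopped with luciferin detection reagent and read by luminescence 20 min later.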
# [17] = target: Cytochrome P450 2C19 (Homo sapiens) (UniProt P33261); test: Cytochrome P450 Family 2 Subfamily C Member 19 (CYP2C19) small molecule antagonists: luciferase reporter qHTS assay (AID 1671197); further: nearly all actives have a fitted effect of over 65% in size; further: potency means the concentration at half of the fitted maximal effect
# Cytochrome P450 2C19 (Homo sapiens), sequence (P33261 whole entry, looked up): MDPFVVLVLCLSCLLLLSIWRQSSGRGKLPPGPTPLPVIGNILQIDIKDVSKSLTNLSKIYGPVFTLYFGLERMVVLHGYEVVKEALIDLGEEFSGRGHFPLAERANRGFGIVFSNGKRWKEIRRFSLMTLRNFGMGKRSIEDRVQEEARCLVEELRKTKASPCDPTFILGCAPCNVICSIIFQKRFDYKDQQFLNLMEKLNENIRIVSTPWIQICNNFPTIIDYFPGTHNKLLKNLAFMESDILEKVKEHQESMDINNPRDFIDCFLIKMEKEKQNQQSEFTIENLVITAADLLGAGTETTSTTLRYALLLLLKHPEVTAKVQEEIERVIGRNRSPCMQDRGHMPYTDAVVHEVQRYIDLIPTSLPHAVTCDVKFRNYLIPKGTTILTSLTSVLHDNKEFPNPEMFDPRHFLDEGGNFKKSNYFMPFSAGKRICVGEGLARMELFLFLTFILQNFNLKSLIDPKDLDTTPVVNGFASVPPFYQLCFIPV
# How it was run: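 Compounds were tested on CYP2C19 activity via proluciferin conversion to luciferin. The 37C, 1 h reaction followed NADPH addition; detection reagent stopped it.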
# [18] = qHTS assay to identify small molecule agonists of the progesterone receptor (PR) signaling pathway - cell viability counter screen (AID 1346799; calls by dose curve; further: nearly all actives have a fitted effect of over 45% in size; further: potency means the concentration at half of the fitted maximal effect)
# How it was run: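 Multiplexed viability read: CellTiter-Glo luminescence, 30 min RT, following LiveBLAzer FRET measurement on PR-UAS-bla HEK293T cells exposed to compounds 16 hr.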
# [19] = target: Cytochrome P450 2C9 (Homo sapiens) (UniProt P11712); test: Cytochrome P450 Family 2 Subfamily C Member 9 (CYP2C9) small molecule antagonists: luciferase reporter qHTS assay (AID 1671198); further: nearly all actives have a fitted effect of over 50% in size; further: potency means the concentration at half of the fitted maximal effect
# Cytochrome P450 2C9 (Homo sapiens), sequence (P11712 whole entry, looked up): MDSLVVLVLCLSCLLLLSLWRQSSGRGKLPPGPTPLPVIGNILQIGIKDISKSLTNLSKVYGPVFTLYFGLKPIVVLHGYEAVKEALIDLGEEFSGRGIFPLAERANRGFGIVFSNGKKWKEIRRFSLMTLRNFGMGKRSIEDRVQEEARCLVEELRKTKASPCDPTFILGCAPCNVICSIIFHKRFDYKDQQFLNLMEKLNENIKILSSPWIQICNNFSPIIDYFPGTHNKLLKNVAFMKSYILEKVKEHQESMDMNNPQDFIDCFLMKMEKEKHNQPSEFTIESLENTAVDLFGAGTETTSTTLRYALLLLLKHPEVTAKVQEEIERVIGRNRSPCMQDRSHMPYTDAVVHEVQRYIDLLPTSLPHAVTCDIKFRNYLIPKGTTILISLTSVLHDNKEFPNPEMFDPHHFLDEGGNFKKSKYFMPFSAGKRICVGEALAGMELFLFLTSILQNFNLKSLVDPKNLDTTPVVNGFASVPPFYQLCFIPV
# How it was run: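 Enzyme-substrate mix preincubated with compound 10 min at room temperature; reaction started with NADPH regeneration solution, 1 h 37C. Luminescent luciferin product read after 20 min detection reagent.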
# [20] = target: Progesterone receptor (Homo sapiens) (UniProt P06401); test: qHTS assay to identify small molecule antagonists of the progesterone receptor (PR) signaling pathway (AID 1346795; active means well fitted inhibition curve with a large enough effect in the signal ratio in the repeat runs, not every such curve was filed as active; the % refers to the signal ratio)
# How it was run: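 Stimulus R5020 at 1 nM final; cells HEK293T PR-UAS-bla; medium with 2% charcoal-stripped FBS; compound exposure 16 hr at 37C, 5% CO2; detection by FRET beta-lactamase substrate, 2 hr, room temperature.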
SMILES,outcome [1],Potency [2],Potency [3],Potency [4],Potency [5],Potency [6],Potency [7],Potency [8],Potency [9],Potency [10],Potency [11],Potency [12],Potency [13],max activation [14],Potency [15],Potency [16],Potency [17],Potency [18],Potency [19],Potency [20]
CN(Cc1cc(Br)cc(Br)c1N)C1CCCCC1,inactive,inactive,inactive,inactive,inactive,inactive,inactive,inactive,inactive,inactive,inactive,inactive,13.3 µM (active),-3.03%,14.1 µM (active),0.0078 µM (active),4.36 µM (active),–,–,–
CCCCCCCCCCCC(=O)N(CC)CC,inactive,inactive,inactive,inactive,inactive,inactive,inactive,inactive,inactive,inactive,inactive,inactive,21.7 µM (active),–,–,–,inactive,inactive,50.2 µM (active),–
O=C1NC2CCCCN2C12CCN(CCCN1c3ccccc3CCc3ccc(Cl)cc31)CC2 (stereo unspecified),inactive,26.6 µM (active),inactive,–,–,inactive,inactive,26.6 µM (active),29.8 µM (active),26.6 µM (active),–,29.8 µM (active),inactive,–,–,7.76 µM (active),–,23.7 µM (active),inactive,–
CCc1ccc(C)nc1,inactive,inactive,inactive,inactive,inactive,–,–,inactive,inactive,inactive,–,–,inactive,–,–,inactive,–,inactive,inactive,–
CC(C)(C)c1n[nH]c(=O)n(N)c1=O,inactive,inactive,inactive,inactive,inactive,inactive,inactive,inactive,inactive,inactive,inactive,inactive,–,–,–,–,inactive,–,inactive,–
CC1(C)COCN1,inactive,inactive,inactive,inactive,inactive,inactive,inactive,inactive,inactive,inactive,–,–,inactive,–,–,inactive,–,inactive,inactive,–
C=CC(C)(CCC=C(C)C)OC(=O)/C=C/c1ccccc1 (stereo unspecified),inactive,inactive,inactive,inactive,inactive,inactive,inactive,inactive,inactive,inactive,–,inactive,61.1 µM (active),–,–,inactive,–,inactive,6.33 µM (active),–
Cc1cc(=O)[nH]c(=O)[nH]1,inactive,inactive,inactive,inactive,inactive,inactive,inactive,inactive,inactive,inactive,–,–,inactive,–,–,inactive,inactive,inactive,inactive,–
COC(=O)NCCC[Si](OC)(OC)OC,inactive,–,inactive,inactive,inactive,inactive,inactive,inactive,inactive,inactive,inactive,inactive,inactive,–,–,inactive,–,–,inactive,–
CC1CCCNC1 (stereo unspecified),inactive,–,inactive,inactive,inactive,inactive,inactive,–,inactive,–,inactive,inactive,–,–,–,39.1 µM (active),–,–,inactive,–
CC(=O)Oc1ccc(C2(c3ccc(OC(C)=O)cc3)C(=O)Nc3ccccc32)cc1,inactive,–,inactive,inactive,inactive,–,–,inactive,inactive,inactive,inactive,–,–,-4.61% and -2.34%,inactive,–,11 µM (active),–,5.49 µM (active),–
NCCCC(O)(P(=O)(O)O)P(=O)(O)O,–,inactive,inactive,inactive,inactive,inactive,inactive,inactive,inactive,inactive,inactive,inactive,–,-1.25%,–,–,–,inactive,–,inactive
CCCCCCCOC(=O)c1ccccc1C(=O)OCCCCCCC,–,inactive,inactive,inactive,inactive,inactive,inactive,inactive,inactive,inactive,inactive,inactive,inactive,–,–,inactive,39.9 µM (active),inactive,17.8 µM (active),inactive
CCOB(OCC)OCC,inactive,–,inactive,inactive,inactive,–,–,inactive,inactive,inactive,inactive,inactive,inactive,–,–,inactive,inactive,–,inactive,–
CC(C)(C)C1=CC(=O)C=C(C(C)(C)C)C1=O,–,inactive,inactive,inactive,inactive,inactive,inactive,inactive,inactive,inactive,inactive,inactive,inactive,–,–,inactive,3.17 µM (active),inactive,–,inactive
C=CC(=O)OCC(O)COc1ccccc1 (stereo unspecified),inactive,–,inactive,inactive,inactive,inactive,inactive,inactive,inactive,61.1 µM (active),inactive,–,inactive,–,–,inactive,–,inactive,–,–
